Source: PubChem
A selection: hits, their analogues and other compounds. The true share with any hit is near 12%.
G9a block: qHTS Assay for Inhibitors of Histone Lysine Methyltransferase G9a | Potency, µM (highest dose often 102 µM), for inactives: at the top dose activity, negative = inhibition, most hits filed as inhibitors | AID 504332, 2011 | hit rate 8.8% among 350,000 | G9a H3K9 monomethylation, AlphaScreen, 2 h; further: potency means the concentration at half of the fitted maximal effect; on the % scale 0 is the no-effect control and ±100 the full control effect; nearly all actives have a fitted effect of over 75% in size
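Signal arises when biotinylated H3K9 peptide, once monomethylated, bridges streptavidin donor and antibody-captured acceptor beads. Enzyme at 20 nM was preincubated 15 min with test compounds; peptide 500 nM and SAM 20 uM then reacted for 2 h.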
BAZ2B block: qHTS Assay for Inhibitors of BAZ2B; Bromodomain adjacent to zinc finger domain protein 2B (Homo sapiens), Q9UIF8; AlphaScreen BAZ2B-H3K14Ac peptide displacement; Potency, µM (top dose mostly 114 µM), for the others: at the highest dose activity change, negative = inhibition, usual class: inhibitors; hit rate 4.4% among 360,000; AID 504333, 2011; further: potency means the concentration at half of the fitted maximal effect; on the % scale 0 is the no-effect control and ±100 the full control effect; nearly all actives have a fitted effect of over 60% in size
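AlphaScreen displacement of biotin-H3(5-23)K14Ac peptide (50 nM final) from BAZ2B (50 nM final) in PBS pH 7.4, 0.01% Tween-20; complex preformed 30 min RT, then compounds (top 110 uM) 30 min RT, beads 20 min dark.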
HP1b binding inh: HTS for Inhibitors of HP1-beta Chromodomain Interactions with Methylated Histone Tails. Chromobox protein homolog 1 (Homo sapiens), P83916. AlphaScreen HP1-beta / biotin-H3K9me3 peptide binding. Potency, µM (top dose mostly 114 µM), without a hit: at the highest dose activity change, negative = inhibition, actives largely listed as inhibitors. hit rate 0.56% among 390,000. AID 540317, 2011; further: potency means the concentration at half of the fitted maximal effect; nearly all actives have a fitted effect of over 70% in size
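HP1-beta protein (50 nM final) preincubated 30 min at room temperature with biotinylated H3(1-18)K9me3 peptide (50 nM) in PBS pH 7.4, 0.01% Tween-20, then compound added for 30 min. AlphaScreen streptavidin donor/nickel chelate acceptor beads (10 ug/mL final), 30 min dark, luminescence read.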
Sfp inh: qHTS Assay for Inhibitors of Bacillus subtilis Sfp phosphopantetheinyl transferase (PPTase) | Potency, µM, for the others: largest response in the series, negative = inhibition, hits mostly inhibitors | hit rate 3.5% among 310,000 | 4'-phosphopantetheinyl transferase ffp (Bacillus subtilis), Q9F4F7 | Biochemical Sfp PPTase activity, qHTS;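 further: the enzyme is Sfp with the accession as filed and its product quenches rhodamine fluorescence; potency means the concentration at half of the fitted maximal effect; 0% = enzyme reaction without inhibitor and -100% = no enzyme wells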
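Compounds were incubated with enzyme (final 15 nM) for 15 min at room temperature before substrate addition started the reaction. Fluorescence at 525 nm excitation, 598 nm emission was recorded immediately and after 30 minutes.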
JMJD2A Tudor: qHTS Assay for Inhibitors of JMJD2A-Tudor Domain | AlphaScreen JMJD2A-Tudor / H3K4me3 peptide binding | Potency, µM (titrated, usually from 114 µM), without a hit: at the highest dose activity change, negative = inhibition, most hits filed as inhibitors | hit rate 4.4% among 390,000; further: potency means the concentration at half of the fitted maximal effect; on the % scale 0 is the no-effect control and ±100 the full control effect; nearly all actives have a fitted effect of over 50% in size
Target sequence (O75164 whole entry, looked up, the tested form may be a part): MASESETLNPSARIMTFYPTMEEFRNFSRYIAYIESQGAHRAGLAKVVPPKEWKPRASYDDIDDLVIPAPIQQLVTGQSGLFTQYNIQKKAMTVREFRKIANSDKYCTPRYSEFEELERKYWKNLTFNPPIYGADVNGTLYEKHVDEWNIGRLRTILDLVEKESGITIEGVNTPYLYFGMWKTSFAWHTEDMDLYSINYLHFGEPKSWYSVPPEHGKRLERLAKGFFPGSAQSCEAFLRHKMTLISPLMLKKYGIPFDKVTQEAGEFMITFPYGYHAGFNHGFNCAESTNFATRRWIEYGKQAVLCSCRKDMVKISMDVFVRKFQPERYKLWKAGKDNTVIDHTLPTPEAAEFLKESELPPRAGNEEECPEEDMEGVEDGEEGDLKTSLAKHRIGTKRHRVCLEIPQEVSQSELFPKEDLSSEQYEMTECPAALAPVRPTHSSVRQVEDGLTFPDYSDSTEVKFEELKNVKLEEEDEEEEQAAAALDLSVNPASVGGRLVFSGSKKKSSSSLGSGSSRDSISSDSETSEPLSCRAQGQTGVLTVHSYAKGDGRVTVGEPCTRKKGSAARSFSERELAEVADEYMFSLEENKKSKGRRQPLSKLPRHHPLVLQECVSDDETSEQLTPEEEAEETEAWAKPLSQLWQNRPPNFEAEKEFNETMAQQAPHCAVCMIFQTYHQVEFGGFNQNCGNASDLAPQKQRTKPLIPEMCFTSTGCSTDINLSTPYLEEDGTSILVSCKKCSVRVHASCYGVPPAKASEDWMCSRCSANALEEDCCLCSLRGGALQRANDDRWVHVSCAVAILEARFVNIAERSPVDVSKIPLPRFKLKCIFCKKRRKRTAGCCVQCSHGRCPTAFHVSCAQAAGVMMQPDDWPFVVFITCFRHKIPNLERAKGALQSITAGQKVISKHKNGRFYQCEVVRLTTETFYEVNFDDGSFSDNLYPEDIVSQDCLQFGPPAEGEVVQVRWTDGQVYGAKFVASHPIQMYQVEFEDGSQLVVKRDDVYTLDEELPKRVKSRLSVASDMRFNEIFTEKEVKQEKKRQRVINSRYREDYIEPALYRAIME
Sfp PPTase conf: Confirmation qHTS Assay for Inhibitors of Bacillus subtilis Sfp phosphopantetheinyl transferase (PPTase) | Sfp PPTase enzymatic assay, qHTS titration | Potency, µM (top dose mostly 114 µM), inactives show at the highest dose activity change, negative = inhibition, actives largely listed as inhibitors | shares compounds with Sfp inh | hit rate 79% among 380;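 further: potency means the concentration at half of the fitted maximal effect; plate controls were uninhibited Sfp reaction for no effect and no enzyme control for full effect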
Sfp gel assay: Gel-Based Assay for Inhibitors of Bacillus subtilis Sfp phosphopantetheinyl transferase (PPTase). purified Sfp, gel-based phosphopantetheinylation read-out. hit rate 20% among 210. AID 2707, 2010. shares compounds with Sfp inh. Potency, µM, usual class: inhibitors;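 active means potency below 100 µM; inconclusive means dose-dependent response but potency above 100 µM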;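 further: band intensities scaled against SCH202676 control wells before curve fitting; potency is an IC50 for inhibitors of Sfp transfer activity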
Starred values were filed as active, the others as inactive; i = inactive; ? = inconclusive; / = not tested or not shown; ! = repeats disagree; [ ] = remark or other dose. Unless noted, the call rests on the fitted dose curve; in most records, active means well fitted curve in the direction sought with a large enough effect; inconclusive means small, poorly fitted or top-dose-only effect, or another doubt; inactive means no such curve, though single readings can be large; an effect the other way counts as inactive or inconclusive.

SMILES	G9a block	BAZ2B block	HP1b binding inh	Sfp inh	JMJD2A Tudor	Sfp PPTase conf	others
COc1ccc(/C=c2/sc3n(c2=O)NC2(c4ccccc4)N(C)C(=O)N(C)C2(c2ccccc2)N=3)cc1 (stereo not given)	9%	7%	23%	10%	-9%	/
c1ccc(CCc2nn3c(Cn4cnc5ccccc54)nnc3s2)cc1	4µM*	-24%	-33%	10µM*	?	13µM*
C=CCNCCOc1ccccc1-c1ccccc1	-1%[59 µM]	6%	46%	6%	-6%	/
Nc1c(C(=O)Nc2ccccc2F)sc2nc(-c3ccco3)ccc12	?	-2%	16%	4µM*	-15%	1.7µM*
Nc1nc2c(s1)CCc1c-2cnn1-c1ccccc1	?	45µM*	11µM*	2.5µM*	25µM*	7.4µM*
COc1ccc(Nc2oc(/C=C/c3ccccc3OC)nc2C#N)cc1	1%[59 µM]	-28%	17%	/	-25%	/
CN(C)c1ccc(C(CNS(=O)(=O)c2ccc(F)cc2)N2CCOCC2)cc1 (stereo not given)	-18%[59 µM]	-32%	10%	/	-31%	/
O=C(CNS(=O)(=O)c1ccc(Br)cc1Cl)OCC(=O)N1CCCC1=O	-14%[12.7 µM]	37%	57%	/	1%	/
O=C(NNc1ccccc1Br)C(O)(c1cccc(C(F)(F)F)c1)c1cccc(C(F)(F)F)c1	?	-1%	-2%	47%	-30%	/
Cc1cccc(C(=O)Oc2c(Br)cc(Br)cc2/C=N/NC(=O)c2ccncc2)c1	23%	-9%	-6%	10%	-21%[57.1 µM]	/
Cc1ccc(NC(=O)CSc2nccn2Cc2ccco2)c(C)c1	/	-38%	16%	-7%	-2%	/
CC(=O)O[C@H]1C(=O)[C@@]2(C)[C@H]([C@H](OC(=O)c3ccccc3)[C@]3(O)C[C@H](OC(=O)[C@H](O)C(NC(=O)c4ccccc4)c4ccccc4)C(C)=C1C3(C)C)[C@]1(OC(C)=O)CO[C@@H]1C[C@@H]2O (stereo not given in full)	12%[12.7 µM]	-18%	43%	10µM*	-8%	30µM*	Sfp gel assay=i
COc1ccc(S(=O)(=O)Cc2ccc(C(=O)NCCc3cc(OC)ccc3OC)o2)cc1	-39%	-23%	24%	-12%	-13%	/
COc1ccc(Cl)cc1N(C)C(=O)C(=O)Nc1ccc2nc3n(c(=O)c2c1)CCCCC3	-7%[59 µM]	-10%	4%	/	-19%	/
CC(=O)CCc1oc2ccc(NC(C)=O)cc2c1-c1ccc(C)o1	13µM*	?	11%	13µM*	?	15µM*	Sfp gel assay=i
O=C1CSC(=NC2CCCCC2)N1	13%[12.7 µM]	1%	48%	-5%	-2%	/
CC(=O)c1ccc(OC(=O)CCc2nc3ccccc3s2)cc1	32µM*	?	36%	16µM*	-17%	33µM*	Sfp gel assay=?
COc1cc2nc(N3CCN(C(=O)C4CCCO4)CC3)nc(N)c2cc1OC (stereo not given)	?	2%	7%	56µM*!	?	0%	Sfp gel assay=?
Clc1ccccc1-c1nnc2sc(CCc3ccccc3)nn12	4.5µM*	1%	?	13µM*	?	12µM*
COc1ccc(NC(=O)CN(C)C(=O)c2cc3c(s2)CCC(C)C3)cc1 (stereo not given)	34%	-23%	19%	8%	-12%	/
[N-]=[N+]=NCC1OC(n2cnc3c(=O)[nH]c(N)nc32)C(O)C1O (stereo not given)	/	/	/	6%	/	/
O=C(O)COCc1nc2ccccc2s1	50µM*	-25%	59%	25µM*	-2%	-13%	Sfp gel assay=?
CC(NC(=O)COC(=O)c1cc([N+](=O)[O-])ccc1N1CCOCC1)c1ccccc1 (stereo not given)	?	-18%	18%	12%	-22%	/
O=C(Cc1ccc(S(=O)(=O)N2CCOCC2)s1)Nc1ccc2c(c1)CCC2	5%	-34%	-11%	7%	?	/
O=C(CN1C(=O)CC(c2ccco2)Sc2ccccc21)NCC1CCCO1 (stereo not given)	11µM*	-1%	5%	11µM*	-27%	7.4µM*
SMILES	G9a block	BAZ2B block	HP1b binding inh	Sfp inh	JMJD2A Tudor	Sfp PPTase conf	others
O=C(COC(=O)c1cncc(Br)c1)NCc1ccco1	-22%[0.0925 µM]	32µM*	30%	13µM*	-36%	47µM*	Sfp gel assay=i
CCCc1nnc(NC(=O)c2ccc([N+](=O)[O-])cc2)s1	4%[59 µM]	8%	28%	13%	-7%	/
NC(=O)c1sc2nc(-c3ccco3)ccc2c1N	?	-3%	37%	5µM*	-19%	6.6µM*	Sfp gel assay=i
CCOC(=O)c1cc(-c2ccccc2)sc1NC(=O)c1ccc(OC)cc1	?	-33%	?	14µM*	?	8.3µM*
COc1cc2c(cc1/C=C1/NC(=O)N(CC(=O)Nc3ccccc3)C1=O)OCO2	-35%	-18%	4%	-5%	-8%	/
Nc1cc(-c2ccncc2)c[nH]c1=O	45µM*!	-12%	13%	6.3µM*!	-33%	13µM*	Sfp gel assay=?
CC(=O)Nc1ccc(-c2csc(Nc3ccccn3)n2)cc1	/	-5%	24%	-27%	-20%	/
Fc1ccccc1C1CC(c2ccco2)=Nc2ccccc2S1 (stereo not given)	5%[12.7 µM]	?	-11%	3.5µM*	?	33µM*	Sfp gel assay=i
CC[N+]1(C)CCC(=C2c3ccccc3CC(=O)c3sccc32)CC1 (stereo not given)	/	4%	30%	1%	3%	/
CC1(C)CC(=O)CC(C)(C)N1OC(=O)c1ccccn1	?	0%	18%	0%	14%	/
Cc1cccc(CSc2nc(-c3cccs3)ccc2C#N)c1	228%[59 µM]	116%	133%	/	120%	/
COc1ccccc1NS(=O)(=O)c1cc(NC(=O)c2sccc2C)ccc1N1CCCC1	3.5µM*	-31%	?	2.8µM*	-18%	17µM*
COC(=O)Nc1sc2c(c1C(N)=O)CCC(C)C2 (stereo not given)	14µM*	-20%	10%	3.5µM*	-23%	15µM*
c1cncc(Nc2nc(-c3cccs3)cs2)c1	?	?	?	5µM*	20µM*	30µM*	Sfp gel assay=?
